ADAM17 inh: inhibitors of human ADAM17; P78536; recombinant ADAM17, EDANS/DABCYL FRET peptide cleavage; inhibition, % at 6.95 µM; 370,000 tested, 0.83% active; AID 720648;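 active = inhibition above the mean of compounds lying between control limits plus 3 SD, set per campaign, cut at about 8.5% in these data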;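 note: 0% = DMSO-only wells as the low control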
FGF22 binding: FGF22 (human) thermal shift binding | 340,000 tested, 1.5% active | AID 651658 | recombinant FGF22 thermal shift, SYPRO orange fluorescence; percent of sucrose octasulfate shift, DMSO zero | activity (Tm shift, normalised), % at 9.99 µM | Q9HCT0;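 active = mean Tm shift, scaled 0 neutral to 100 positive control, at about 1.3% or above, every replicate too, limit read from the data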
Target sequence (Q9HCT0 whole entry, looked up): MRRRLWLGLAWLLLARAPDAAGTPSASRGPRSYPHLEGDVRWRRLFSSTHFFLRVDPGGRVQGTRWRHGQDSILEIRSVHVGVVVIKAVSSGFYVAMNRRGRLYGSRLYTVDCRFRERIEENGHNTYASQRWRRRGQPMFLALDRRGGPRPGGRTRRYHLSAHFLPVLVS
Ecoli rRNA inh: inhibits bacterial ribosomal RNA function over humanized ribosomes; E. coli WT GFP vs humanized-ribosome RFP mutants, fluorescence, 24 h; active compounds read low; DMSO median 0, no signal -100; GFP signal change (wild-type ribosome), % (test concentration not listed); 350,000 tested, 1.6% active; AID 720706;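 active = significant combined selectivity score with lowered wild-type GFP, culture density cut under 30%, mutant RFP and density less affected; inactive = any of these conditions unmet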
proKLK7 act: activates the human kallikrein-7 zymogen | purified proKLK7, EDANS-DABCYL substrate fluorescence; 100% is mature enzyme control, 0% vehicle | activation, % at 7 µM | 370,000 tested, 0.9% active;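 active = activation above the mean of all tested compounds plus 3 SD, computed per campaign excluding outliers beyond control limits, cut at about 13% in these data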
Target sequence (P49862 whole entry, looked up): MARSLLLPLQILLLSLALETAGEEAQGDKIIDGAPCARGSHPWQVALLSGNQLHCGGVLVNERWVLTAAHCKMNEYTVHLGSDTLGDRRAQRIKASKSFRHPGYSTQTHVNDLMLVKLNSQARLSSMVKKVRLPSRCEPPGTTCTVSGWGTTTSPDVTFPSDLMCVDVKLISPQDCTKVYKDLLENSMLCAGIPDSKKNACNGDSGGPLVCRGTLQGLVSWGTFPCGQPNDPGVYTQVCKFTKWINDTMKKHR
ADAM10 inh: ADAM10 inhibition, QFRET primary screen; O14672; recombinant ADAM10, EDANS/DABCYL FRET peptide cleavage, 3 h; inhibition, % at 7 µM; 370,000 tested, 0.62% active; AID 720582;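 active = inhibition above a per-campaign cutoff equal to the mean of compounds falling between control-based bounds plus 3 SD, cut at about 20% in these data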;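 note: 0% = DMSO wells while the 100% control is not disclosed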
KLK7 act conf: proKLK7 activation, confirmation. purified proKLK7, EDANS-DABCYL substrate fluorescence; scaled: vehicle 0, mature enzyme 100. activation, % at 7 µM. shares compounds with proKLK7 act. 3,200 tested, 68% active. AID 686949;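 active = activation, as change over the incubation, above the mean of all tested compounds plus 3 SD, cut at about 13% in these data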
EDANS-DABCYL int: counter-screen for kallikrein-7 activators: EDANS-DABCYL optical interference; 3,200 tested, 80% active; EDANS-DABCYL substrate fluorescence interference, no enzyme, 4 h; solvent 0%, active enzyme control 100%; activation, % at 7 µM; shares compounds with proKLK7 act;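 active = activation above the all-compound mean plus 3 SD, ignoring values outside control-based bounds, cut at about 4.8% in these data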;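 note: value is the 4 h activation minus the activation read at time zero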
K7 EDANS ctr: optically interferes with EDANS-DABCYL fluorescence, kallikrein-7 activator counter-screen | shares compounds with proKLK7 act | EDANS-DABCYL peptide fluorescence interference, no enzyme | EC50, µM | 250 tested, 20% active;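 active = compounds that raise the fluorescence signal in this interference counterscreen, with EC50 at or below 10 µM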;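 note: intact quenched peptide substrate alone read at 355 nm excitation and 520 nm emission; signal is fluorescence gain from T0 to T4 after four hours at room temperature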
Active calls of the source: *. The list is not random: actives were taken first. Their share in the collection is about 3.8%.

Screening CCOc1c2ccc(C(=O)NCc3ccco3)cc2nn1CC returned ADAM17 inh -125.0, proKLK7 act 21.7*, ADAM10 inh inactive, KLK7 act conf 18.9* and EDANS-DABCYL int 19.9*.
`O=C(/C=C/c1ccccc1)NC(NC(=S)Nc1cccc(Cl)c1)C(Cl)(Cl)Cl` (stereo unspecified) gave ADAM17 inh -1.9, proKLK7 act 0.0 and ADAM10 inh -2.0.
COc1ccc(C(=O)Oc2ccc3ccc(=O)oc3c2)cc1OC was read as ADAM17 inh -340.4, FGF22 binding 0.0, Ecoli rRNA inh 6.8, proKLK7 act 14.0*, ADAM10 inh inactive, KLK7 act conf 196.6* and EDANS-DABCYL int 193.0*.
Screening Cc1cccc2c(C(=O)O)c3cccc(C)c3nc12 returned ADAM17 inh -348.9, FGF22 binding 0.1, Ecoli rRNA inh -8.1, proKLK7 act 28.0*, ADAM10 inh inactive, KLK7 act conf 49.1*, EDANS-DABCYL int 41.7* and K7 EDANS ctr >69.5.
O=C(COc1ccccc1Br)c1ccc2c(c1)OCO2 was read as ADAM17 inh -0.8, FGF22 binding 0.0, Ecoli rRNA inh -2.6, proKLK7 act -0.4 and ADAM10 inh -0.2.
For COCC(=O)N(C)c1nnc(-c2ccccn2)s1 the results were ADAM17 inh -64.3, proKLK7 act 63.2*, ADAM10 inh -230.8, KLK7 act conf 82.2* and EDANS-DABCYL int 77.3*.
For CCOc1ccc2c(c1)/C(=C(\C(Cl)=C(Cl)Cl)[N+](=O)[O-])N2 the results were ADAM17 inh -187.8, FGF22 binding -0.1, Ecoli rRNA inh 0.9, proKLK7 act 17.9*, ADAM10 inh inactive, KLK7 act conf 53.4* and EDANS-DABCYL int 61.0*.
CCCCC1OC2(C)OC(=N)C1(C#N)C(C#N)(C#N)C2c1ccccc1 (stereo unspecified) was read as ADAM17 inh -417.5, FGF22 binding 0.2, Ecoli rRNA inh -0.3, proKLK7 act 14.0*, ADAM10 inh inactive, KLK7 act conf 46.9* and EDANS-DABCYL int 49.9*.
CCCN(CCC)CCCNc1ccc(C(=O)Nc2cccc(OC)c2)cc1[N+](=O)[O-] was read as ADAM17 inh 3.0, FGF22 binding 0.1, Ecoli rRNA inh -10.2, proKLK7 act 0.5 and ADAM10 inh 8.8.
`COc1ccc(-c2cn3nc(SCC(=O)NCC4CCCO4)ccc3n2)cc1` (stereo unspecified) gave ADAM17 inh inactive, FGF22 binding -0.1, Ecoli rRNA inh -4.3, proKLK7 act 95.2*, ADAM10 inh inactive, KLK7 act conf 52.0* and EDANS-DABCYL int 69.5*.
`CCN1CCSc2ccc(C(=O)NCc3ccccc3C)cc21` gave ADAM17 inh -433.8, FGF22 binding -0.3, Ecoli rRNA inh -3.5, proKLK7 act 20.0*, ADAM10 inh inactive, KLK7 act conf -21.3 and EDANS-DABCYL int -25.3.
Screening COc1ccc(OC)c(NC(=O)CSc2ncccc2C(=O)O)c1 returned ADAM17 inh 2.4, proKLK7 act 0.1 and ADAM10 inh -2.7.
For Cc1ccc(S(=O)(=O)Nc2ccc3c(c2)C(=O)N([C@H](C)CO)C[C@@H](C)[C@H](CN(C)S(C)(=O)=O)O3)cc1 the results were FGF22 binding 0.4 and Ecoli rRNA inh -1.2.
COc1ccc(OC)c2sc(NC(=O)C3=COCCO3)nc12 was read as ADAM17 inh -85.8, FGF22 binding 0.3, Ecoli rRNA inh 7.7, proKLK7 act 56.1*, ADAM10 inh -327.9, KLK7 act conf 8.0 and EDANS-DABCYL int 2.3.
`CC(=O)N1CCc2cc3nc(C)cc(C)c3cc21` gave ADAM17 inh -126.7, proKLK7 act 25.5*, ADAM10 inh -372.9, KLK7 act conf 1.9 and EDANS-DABCYL int 3.1.
`CCC(=O)N1CCC2(CC1)CN(Cc1cc(F)ccc1F)[C@H](CO)c1c2c2ccc(OC)cc2n1C` gave FGF22 binding -0.4 and Ecoli rRNA inh 2.3.
CCN1C(=O)C(CC(=O)Nc2ccc(OC)cc2)N(Cc2cccnc2)C1=S (stereo unspecified) was read as ADAM17 inh -4.5, proKLK7 act -0.9 and ADAM10 inh -5.4.
For O=c1oc2cc(O)ccc2cc1-c1ccccc1 the results were ADAM17 inh inactive, FGF22 binding 0.0, Ecoli rRNA inh -5.2, proKLK7 act 71.7*, ADAM10 inh inactive, KLK7 act conf 65.8* and EDANS-DABCYL int 77.0*.
For CCOC(=O)c1ccc(NC(=O)C2COc3ccccc3O2)cc1 (stereo unspecified) the results were ADAM17 inh -0.4, FGF22 binding -0.3, Ecoli rRNA inh -29.8, proKLK7 act -0.2 and ADAM10 inh 5.4.
`COc1cc(OC)c(OC)cc1/C=C1/Cc2ccccc2C1=O` gave ADAM17 inh -3.8, FGF22 binding -0.3, Ecoli rRNA inh 9.1, proKLK7 act 21.2*, ADAM10 inh 1.3, KLK7 act conf 91.7* and EDANS-DABCYL int 89.8*.
`COc1ccc(C(=O)Nc2nc(N)n(-c3ccccc3)n2)cc1OC` gave ADAM17 inh -5.3, proKLK7 act -0.3 and ADAM10 inh 4.5.
For COc1ccc2c3c(n(C)c2c1)[C@@H](CO)N(C(=O)c1ccncc1)CC31CCN(S(C)(=O)=O)CC1 the results were FGF22 binding -0.1 and Ecoli rRNA inh 1.2.
For Oc1ccccc1-c1nc(NCc2ccco2)c2ccccc2n1 the results were ADAM17 inh -1.1, proKLK7 act 12.7*, ADAM10 inh 11.8, KLK7 act conf 1.9 and EDANS-DABCYL int 13.0*.
For COc1ccc2ccccc2c1/C=N/NC(=O)c1nnn(-c2nonc2N)c1C(C)C the results were ADAM17 inh 0.4, FGF22 binding -0.3, Ecoli rRNA inh 0.0, proKLK7 act 40.1*, ADAM10 inh 10.5, KLK7 act conf -4.3 and EDANS-DABCYL int -2.6.
